Measured values reported in PubChem BioAssay.
Active and inactive are the calls of the source.

Experiments:
[1] = compounds binding Alexa647 anti-His antibody – biochemical, small-molecule microarray, 635 nm fluorescence, artefact control for SMM control protein annotation, primary screen (AID 1128); conditions: higher = more signal;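 further: score merges feature fluorescence with signal-to-noise for each printed compound spot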
[2] = tested on: Human papillomavirus type 1a E7 protein (residues 1-88); assay: HPV1a E7 small-molecule binders, primary screen, biochemical, small-molecule microarray, residues 1-88, 635 nm (AID 1129); conditions: small-molecule microarray binding, fluorescence 635 nm; higher = more signal
[3] = target: Focal adhesion kinase 1 (Homo sapiens) (UniProt Q05397); assay: PTK2 protein binding on printed compound slides – biochemical, small-molecule microarray, 635/667 nm fluorescence, BSA, DTT, primary screen (AID 1130); conditions: 635 nm fluorescence, higher = more signal;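 further: composite of spot emission at 667 nm and signal to noise over triplicate slides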
Focal adhesion kinase 1 (Homo sapiens), sequence (Q05397 whole entry, looked up): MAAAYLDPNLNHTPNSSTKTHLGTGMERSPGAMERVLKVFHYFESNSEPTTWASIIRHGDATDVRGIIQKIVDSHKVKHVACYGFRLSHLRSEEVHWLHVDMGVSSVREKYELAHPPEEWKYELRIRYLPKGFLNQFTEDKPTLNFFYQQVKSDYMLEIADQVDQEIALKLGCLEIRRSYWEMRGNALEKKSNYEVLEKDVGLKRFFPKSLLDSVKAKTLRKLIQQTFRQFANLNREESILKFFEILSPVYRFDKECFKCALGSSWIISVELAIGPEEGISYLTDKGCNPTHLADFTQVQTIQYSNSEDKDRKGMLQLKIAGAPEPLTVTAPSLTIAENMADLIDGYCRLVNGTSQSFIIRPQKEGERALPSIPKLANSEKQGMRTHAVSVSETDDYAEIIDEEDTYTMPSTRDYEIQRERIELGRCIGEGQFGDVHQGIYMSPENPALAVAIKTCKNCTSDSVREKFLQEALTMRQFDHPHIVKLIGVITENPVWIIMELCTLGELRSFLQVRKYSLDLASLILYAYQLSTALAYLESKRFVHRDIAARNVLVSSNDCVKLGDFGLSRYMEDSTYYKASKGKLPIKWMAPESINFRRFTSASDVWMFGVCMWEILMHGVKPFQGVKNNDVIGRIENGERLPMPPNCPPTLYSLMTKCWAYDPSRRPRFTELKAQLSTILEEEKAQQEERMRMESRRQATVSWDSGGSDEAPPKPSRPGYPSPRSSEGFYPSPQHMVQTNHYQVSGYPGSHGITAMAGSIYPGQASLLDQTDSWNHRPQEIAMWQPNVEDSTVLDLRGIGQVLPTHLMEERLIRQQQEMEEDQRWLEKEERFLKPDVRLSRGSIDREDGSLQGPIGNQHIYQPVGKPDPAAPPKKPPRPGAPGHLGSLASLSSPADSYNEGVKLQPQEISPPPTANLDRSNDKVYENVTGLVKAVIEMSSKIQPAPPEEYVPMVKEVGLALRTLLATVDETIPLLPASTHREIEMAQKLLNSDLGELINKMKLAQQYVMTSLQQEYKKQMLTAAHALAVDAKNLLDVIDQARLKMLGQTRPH

[4] = tested on: Fibrinogen (Alexa647-labelled); assay: Alexa647-fibrinogen binding to printed small molecules – biochemical, small-molecule microarray, 635/667 nm fluorescence, artefact control for SMM control-protein annotation, profiling panel (AID 1131); conditions: fibrinogen-A647 binding fluorescence, higher = more signal;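 further: z-score merges 667 nm fluorescence with per-spot signal-to-noise over triplicate slides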
[5] = target: Follistatin (Homo sapiens) (UniProt P19883); assay: FST protein binding to printed compounds – biochemical, small-molecule microarray, 635/667 nm fluorescence, primary screen (AID 1132); conditions: 635 nm fluorescence, higher = more signal
Follistatin (Homo sapiens), sequence (P19883 whole entry, looked up): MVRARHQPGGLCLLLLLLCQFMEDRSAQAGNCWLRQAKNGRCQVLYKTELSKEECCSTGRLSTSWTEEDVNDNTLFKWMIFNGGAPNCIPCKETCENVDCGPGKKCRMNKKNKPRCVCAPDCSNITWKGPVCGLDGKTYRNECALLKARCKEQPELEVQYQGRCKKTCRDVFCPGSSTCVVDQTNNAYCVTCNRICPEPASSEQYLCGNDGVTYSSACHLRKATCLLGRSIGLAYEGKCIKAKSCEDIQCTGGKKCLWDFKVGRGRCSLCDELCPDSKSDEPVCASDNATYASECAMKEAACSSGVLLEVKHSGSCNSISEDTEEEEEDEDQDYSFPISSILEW

[6] = target: Fibroblast growth factor 2 (Homo sapiens) (UniProt P09038); assay: basic fibroblast growth factor binding to printed compounds – biochemical, small-molecule microarray, 635/667 nm fluorescence, primary screen (AID 1133); conditions: FGF2, fluorescence 635/667, higher = more signal
Fibroblast growth factor 2 (Homo sapiens), sequence (P09038 whole entry, looked up): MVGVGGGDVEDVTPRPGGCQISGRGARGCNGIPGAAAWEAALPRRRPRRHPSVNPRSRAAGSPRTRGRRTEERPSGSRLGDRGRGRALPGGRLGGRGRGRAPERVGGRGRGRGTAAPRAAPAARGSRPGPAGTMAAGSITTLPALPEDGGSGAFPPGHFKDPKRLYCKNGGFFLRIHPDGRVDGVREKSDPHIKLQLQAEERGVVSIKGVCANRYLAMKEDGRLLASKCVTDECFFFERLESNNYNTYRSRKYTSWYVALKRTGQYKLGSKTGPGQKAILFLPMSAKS

[7] = JC-1 mitochondrial potential readout, lung cancer cells – cell-based, A549, JC-1 fluorescence, basal, 24 h, 100 nL, profiling panel (AID 1138); conditions: higher = more signal;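 further: A549 lung adenocarcinoma cells under basal conditions with no added stimulus; test concentration not given here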
Lefty1 = Lefty1 protein binding to printed compounds – biochemical, small-molecule microarray, 635/667 nm fluorescence, primary screen (AID 1139); conditions: fluorescence 635/667, higher = more signal
[8] = tested on: wheat germ agglutinin (Triticum aestivum), Alexa647-labelled; assay: Alexa647-WGA lectin binding to printed small molecules – biochemical, small-molecule microarray, 635/667 nm fluorescence, artefact control for SMM control-protein annotation, profiling panel (AID 1140); conditions: WGA-A647 binding, 635 nm fluorescence, higher = more signal;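 further: score merges 667 nm feature emission with signal to noise over triplicate slides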
[9] = target: Luciferin 4-monooxygenase (Photinus pyralis) (UniProt P08659); assay: inhibition of purified Photinus pyralis luciferase – biochemical, luminescence, purified enzyme, 2006 set, primary screen (AID 1141); conditions: purified firefly luciferase, SteadyGlo luminescence, 30 min; higher = more signal, called active from +8 up or from −8 down;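 further: cell-free assay with purified firefly luciferase at 100 ng per well in PBS; test concentration not given here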
Luciferin 4-monooxygenase (Photinus pyralis), sequence (P08659 whole entry, looked up): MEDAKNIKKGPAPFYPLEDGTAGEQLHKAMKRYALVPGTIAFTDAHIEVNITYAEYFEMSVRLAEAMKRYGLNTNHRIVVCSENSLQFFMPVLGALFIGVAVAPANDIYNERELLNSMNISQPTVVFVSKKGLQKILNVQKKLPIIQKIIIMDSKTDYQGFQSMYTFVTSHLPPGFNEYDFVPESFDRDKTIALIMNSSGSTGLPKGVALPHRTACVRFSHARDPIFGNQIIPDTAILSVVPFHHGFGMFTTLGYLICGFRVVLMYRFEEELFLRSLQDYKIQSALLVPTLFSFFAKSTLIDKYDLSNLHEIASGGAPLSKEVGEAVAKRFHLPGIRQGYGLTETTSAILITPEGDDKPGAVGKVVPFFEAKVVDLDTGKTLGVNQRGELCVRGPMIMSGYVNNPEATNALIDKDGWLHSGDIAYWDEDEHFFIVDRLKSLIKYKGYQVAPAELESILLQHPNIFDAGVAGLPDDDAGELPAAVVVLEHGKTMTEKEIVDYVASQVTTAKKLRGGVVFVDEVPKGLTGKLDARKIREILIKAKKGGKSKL

Compound | composite z-score [1] | composite z-score [2] | composite z-score [3] | composite z-score [4] | composite z-score [5] | composite z-score [6] | z-score [7] | composite z-score (Lefty1) | composite z-score [8] | z-score [9]
COCCOC(=O)N1C(=O)[C@@]2(c3cc(C#CCC(C(=O)OC)C(=O)OC)ccc31)[C@H](C(=O)N1CCCCCCC1)[C@H]1C(=O)O[C@H](c3ccccc3)[C@H](c3ccccc3)N1[C@@H]2c1ccccc1OCCO | 2.09 | 1.18 | 0.945 | 0.775 | 1.45 | 1.43 | -1.49 | 0.884 | 1.46 | -0.694 (inactive)
COc1cc2c(cc1O)C(c1ccc(CN3CCCC3)cc1)N(Cc1ccc([N+](=O)[O-])o1)CC2 (stereo not given) | 0.27 | -0.96 | -0.537 | 0.121 | -0.147 | 0.253 | 1 | -0.606 | 0.522 | -0.659 (inactive)
CC(C)C(=C=CC[C@@H](O)c1cccc(OCCO)c1)CCO | 0.241 | 0.0895 | -0.0966 | 0.236 | 1.14 | 1.61 | 0.265 | 0.524 | 0.271 | -0.852 (inactive)
O=C1NC(=O)C2C1C=CC(C(O)c1ccc(F)cc1)N2Nc1ccccn1 (stereo not given) | 0.842 | 0.399 | 0.113 | 0.796 | 0.269 | 0.0568 | -0.108 | -0.269 | 0.118 | -0.855 (inactive)
O=C1C2C=CC(C(O)C(c3ccccc3)c3ccccc3)N(Nc3ccccc3)C2C(=O)N1c1ccccc1 (stereo not given) | 0.59 | 1.28 | 0.175 | 1.03 | 1.29 | 0.472 | 0.0105 | 0.707 | 0.882 | -1.05 (inactive)
CCOC(=O)C1=CC[C@@H](c2ccc(F)cc2)N(S(=O)(=O)c2ccc(C)cc2)[C@H]1c1ccc([N+](=O)[O-])cc1 | 0.353 | 1.19 | 0.866 | 0.954 | 0.283 | -0.218 | 1.83 | 0.242 | 0.742 | 2.28 (inactive)
C=CC[C@]1(C(=O)NCCCOC)N=C(c2ccc(OCCCO)cc2)O[C@H]1c1ccccc1 | 1.19 | 1.21 | 0.0442 | -0.922 | 1.29 | -0.9 | 0.266 | -0.689 | 0.566 | 0.436 (inactive)
